Here are results for 102 compounds from PubChem BioAssay AID623868 (Vanderbilt High Throughput Screening Facility, 2012).

The campaign covered roughly 2,100 compounds. About 760 (36%) were called active. Not all results are given here. A number with no mark means an inactive call.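 How the source made its calls: active means thallium-flux fluorescence traces judged by eye to show enhanced or reduced glutamate response, manual score 1 or -1, so both directions (some results past the limit were not filed as active); inactive means the rest, including fluorescent or raised-baseline compounds.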

The test can be described thus: thallium influx changes without GIRK channels – cell-based, HEK-293 rmGlu8, no GIRK, thallium flux, counter-screen for GIRK activator project, confirmation (AID 623868).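 Further: extra codes mark interference with 3 for fluorescent and 4 for baseline rise.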 The conditions noted are these: thallium flux fluorescence, at 10 µM, actives lie on both sides, codes: 1 enhancer, -1 blocker, 0 none, thallium stimulus containing EC20 glutamate.
In the case of `CCN(C#N)c1nc(NC(C)C)nc(NC(C)C)n1`, the manual score is 0. As for `CCOC(=O)c1c(C)[nH]c2c1cc(O)c1ccccc12`, the figure is 0. On to `CC1=CC(C)(C)n2c(O)c(N=NC(N)=S)c3cccc1c32`, for which the manual score is 0.5. Turning to `CCn1c(NC(=O)Nc2cccc(C)c2C)cc2sccc21`, the manual score is 0.

As for `Cc1cccc2cc(/C=C3\N=C(c4ccccc4)OC3=O)c(N3CCOCC3)nc12`, the manual score was 3. With `CCCCNc1c2c3c(cccc3n(C)c1=O)C(=O)c1ccccc1-2`, the manual score was 3. As for `CCOC(=O)c1ccccc1NC(=O)CSc1nnc(Cc2cccn2C)n1-c1ccc(F)cc1`, the figure is 0; as for `Cc1ccc(CNC(=O)Cc2csc(Nc3nc(=S)[nH]c4ccccc34)n2)cc1`, 1 (active); as for `CC1=C(C)C(c2ccccc2)NC(=S)N1` (configuration not stated), 0. Next, `CCC1CCCCN1C(=O)c1cc2cc(Br)ccc2oc1=O` (configuration not stated): 0; `Cc1ccc([N+](=O)[O-])cc1NC(=S)NC(=O)c1ccco1`: 1 (active); `COc1cc(NC(=O)CSCc2cnn(-c3ccccc3)c2-n2cccc2)cc(OC)c1`: 0.

Regarding `O=C(CNC1CCCCCC1)Nc1ccc(N2CCCC2)cc1`, the manual score is 0. Next, `Cc1cnc(NC(=O)COc2ccccc2Cl)s1`: 0; `N#CC1(Cc2ccc([N+](=O)[O-])cc2)c2ccccc2C=CN1C(=O)c1ccccc1` (configuration not stated): 0. As for `CCOc1cc(-c2noc(-c3cccnc3)n2)ccc1OC`, the manual score was 0. As for `CC1(C)NC(=O)NC2(C)NC(=O)NC(C)(C)C12` (configuration not stated), the figure is 0; as for `COc1cc(/C=C(\C#N)C(=O)Nc2cccnc2)ccc1OC(C)C`, 0.

For the compound `COC(=O)C(C)N(C(=O)c1cccc2ccccc12)c1c(C)cccc1C` (configuration not stated), the manual score was -1 (active). Next, `O=C(CSc1c[nH]c2ccccc12)NCc1ccc2c(c1)OCO2`: 0; `CCC(=O)Nc1nc2ccc3nc(C)sc3c2s1`: 0. `O=C(NC(=S)Nc1ccccn1)c1cc(-c2ccccc2)nc2ccccc12`: the manual score is 1 (active). On to `CCC1(C)Cc2c(sc3c2c(=O)n(C)c2nnc(SCc4ccc5c(c4)OCO5)n32)CO1` (configuration not stated), for which the manual score was 0. With `Cc1ccc2oc(=O)c3cnn(CC(=O)N4CCc5ccccc5C4)c3c2c1`, the manual score is -1 (active).

Regarding `C=C(C)CNC(=S)N/N=C1\CCCCc2ccccc21`, the manual score is 0.

Consider `CCCCn1c(-c2ccc(Cl)cc2)nc2c(=O)n(C)c(=O)[nH]c21`, for which the manual score was 0.

In the case of `CN(C=O)CP(=O)(O)CCN1CCCC1=O`, the manual score is 0.

With `O=C(Nc1nnc(-c2ccc(Cl)cc2)o1)c1cccc(N2C(=O)CCC2=O)c1`, the manual score is 1 (active). As for `O=C(N/N=C(\c1ccccc1)c1cccnc1)C(O)(c1ccccc1)c1ccccc1`, the figure is -1 (active); as for `CCCCN(CCCC)c1ccc(C(=O)c2ccccc2C(=O)O)c(O)c1`, -0.5; as for `Cc1ccc(C(=O)Nc2nc(-c3ccccc3)c(-c3ccccc3)o2)cc1`, 1 (active). For the compound `CCOc1cc(C(=O)NCc2ccncc2)cc(OCC)c1OCC`, the manual score is 0. Take `COc1ccc(C)cc1NC(=O)Nc1ccccc1`: the manual score is 0.

For the compound `CC(=O)Nc1ccc(S(=O)(=O)NC(C(=O)O)C2=CCC=CC2)cc1` (configuration not stated), the manual score is 0. As for `Cc1ccc(C(=O)NNc2nc3ccccc3nc2C(F)(F)F)cc1`, the figure is 1 (active). As to `COC(=O)c1c(NS(=O)(=O)c2cccs2)sc2c1CCCC2`, the manual score is 1 (active).

With `O=C(c1cc(-c2ccccc2)on1)N1CCCC1`, the manual score is 0.

On to `Cc1ccc(-c2nnc(SCC(=O)Nc3ccc4c(c3)OCCO4)n2N)cc1`, for which the manual score was 0.

`N#CC1=C(N)Oc2n[nH]c(-c3cccs3)c2C1c1ccoc1` (configuration not stated): the manual score was 0. As for `CCOC(=O)Cn1c(=N)n(CCOc2cccc(C)c2)c2ccccc21`, the figure is 0; as for `Oc1[nH]c2ccccc2c1N=Nc1nc2ccccc2s1`, 1 (active). As to `Cc1ccc(-c2cn(-c3ccccc3)c(SCC(=O)NC3CCS(=O)(=O)C3)n2)cc1C` (configuration not stated), the manual score was 1 (active). As to `CN1CC=C2C(C#N)=C(N)C(C#N)(C#N)[C@H](c3cccc(Cl)c3)C2C1` (some centres not stated), the manual score was 3. In the case of `CC1CCCCN1Cc1nc2c(c(=O)n(C)c(=O)n2C)n1CCc1ccccc1` (configuration not stated), the manual score was 0. With `O=C(OCCN1C(=O)c2cccc3c(N4CCOCC4)ccc(c23)C1=O)c1cccc(Cl)c1`, the manual score is 3. Turning to `COc1cccc(C(=O)NC(=S)Nc2ccc3c4c(cccc24)CC3)c1`, the manual score was 1 (active). For the compound `CN=C1c2c(-c3ccccc3)c3cc(OC)ccc3n2CCN1C`, the manual score was 0. As for `COC(=O)c1cc(NC(=O)c2ccoc2C)cc(C(=O)OC)c1`, the manual score is 0. With `CCCCc1ccc(NC(=S)Nc2ccc(Cl)c(S(=O)(=O)N(C)C)c2)cc1`, the manual score was 0.

Regarding `CCC1c2ccc(C)n2CCN1C(=O)Nc1ccccc1C(=O)OC` (configuration not stated), the manual score is 0.

Consider `COC(=O)NC(=S)Nc1ccc(Oc2ccc(Cl)cc2Cl)c(Cl)c1`, for which the manual score was 1 (active). Next, `CC1CCCC(NC(=S)NC(=O)c2ccccc2Br)C1C` (configuration not stated): 1 (active); `N/C(=N\OC(=O)Cc1ccccc1)c1ccc(Br)cc1`: 0.

With `N#Cc1c(N)nc(SCc2ccccc2)c(C#N)c1-c1ccco1`, the manual score is 0. Next, `COc1cccc2c1OC[C@@H](CO)[C@H]2N(C)C(=O)Nc1ccccc1`: 0; `CC1(C)CC(c2nc(-c3ccc(Br)cc3)cs2)CCS1` (configuration not stated): 0; `Cc1cc(C)c2nc(SC(C)C(=O)NCC(=O)Nc3ccc(F)c(F)c3F)cc(C)c2c1` (configuration not stated): 1 (active).

Regarding `CCc1ccc2nc(NC(=O)c3cc(C)on3)sc2c1`, the manual score was 1 (active). Take `CCCC(=O)n1nc(-c2ccccc2)nc1N`: the manual score was 0. Turning to `O=C(CCc1nc(-c2ccccc2F)no1)NCCN1CCN(Cc2ccccc2)CC1`, the manual score is 0. As for `CCN(CC)c1ccc2cc(C=O)c(=O)oc2c1`, the manual score was 3. Next, `CC1CCc2nn(CC(=O)N3CCN(C(=O)c4ccco4)CC3)cc2C1` (configuration not stated): 0; `Cc1ccc2nc(NCc3ccccc3)[nH]c2c1`: 0; `Cc1c(C(=O)O)c(=S)sn1CCOc1ccccc1`: -1 (active). On to `CCCCOc1cccc(OCCCC)c1C(=O)Nc1cc(C)on1`, for which the manual score is 0. Turning to `CN(C)c1nc(OCCNC(=O)COc2ccc(Cl)cc2Cl)nc(N2CCOCC2)n1`, the manual score is 0. As to `COc1cc(/C=C2/SC(=S)NC2=O)ccc1OS(=O)(=O)c1ccc(C)cc1`, the manual score was 1 (active). Next, `CCCCNC(=S)NC(=O)c1ccc([N+](=O)[O-])cc1`: 1 (active); `O=C(CCS(=O)NCc1ccccc1)NCc1ccccc1` (configuration not stated): 0; `CC1(C)Cc2ccccc2-c2nnc(SCC(=O)N3CCN(c4ccccc4)CC3)n21`: 0.

Consider `O=c1c2ccc(Cl)cc2nc(-c2cccc(C(F)(F)F)c2)n1O`, for which the manual score is 1 (active). Next, `COc1cccc(C(=O)Nc2nc(-c3ccccc3)c(-c3ccccc3)o2)c1`: 1 (active).

For the compound `CCc1ccc(Nc2nc3ccccc3c(=O)s2)cc1`, the manual score is 1 (active).

Take `CC1CCCC(n2c(=S)[nH]c3ccccc3c2=O)C1C` (configuration not stated): the manual score is 3. For the compound `CCCc1ccc(C(=O)N2CCN(c3ccccc3OCC)CC2)cc1`, the manual score was -1 (active). On to `O=C1/C(=C/c2ccc(N3CCCC3)cc2)NC(=S)N1C1CC1`, for which the manual score was 3. With `CCC1(C)Cc2c(sc3[nH]c(=S)n(Cc4ccccc4)c(=O)c23)CO1` (configuration not stated), the manual score was 1 (active).

For the compound `Cc1[nH]n(-c2ccc(Cl)cc2)c(=O)c1/C=N/c1nnc(-c2ccccc2)s1`, the manual score was 1 (active). Turning to `COc1ccc(-c2onc(C)c2-c2ccc(C(=O)OC(C)C)o2)c(O)c1`, the manual score was 0. Turning to `C=CCNC(=S)Nc1sc2c(c1C(=O)OCC)CC(C(C)C)OC2` (configuration not stated), the manual score was 1 (active). Turning to `O=C(CN1C(=O)c2ccccc2C1=O)Nc1sc2c(c1C(=O)NCC1CCCO1)CCC2` (configuration not stated), the manual score is 0. As for `CC1CC(C)CN(C(=S)Nc2ccc(SC(F)F)cc2)C1` (configuration not stated), the manual score is 0. As for `Fc1ccc(CSc2nc3ccccc3[nH]2)c2ccccc12`, the figure is 0; as for `O=C(CSc1ccc2ccccc2c1Br)Nc1cccc(S(=O)(=O)NC2=NCCCCC2)c1`, 1 (active); as for `CC(C)n1c(=S)[nH]c2ccccc2c1=O`, 1 (active). As for `COc1ccc(C)cc1NC(=O)NCCC1=CCCCC1`, the figure is 0. Next, `CCCc1cc(=O)n2[nH]c(-c3ccc(Br)cc3)cc2n1`: 0; `Cc1c(C(=O)O)[nH]c2c1C(=O)CC(c1ccc(Cl)cc1)C2` (configuration not stated): 0. Consider `CCCC(=O)NC(c1cccs1)c1cc([N+](=O)[O-])c2cccnc2c1O` (configuration not stated), for which the manual score was 0. As for `O=C(Nc1nnc(-c2ccccc2F)s1)C1CCCO1` (configuration not stated), the manual score is 0. Consider `COc1ccccc1-n1cnnc1SCC(=O)c1cc(C)n(Cc2cccs2)c1C`, for which the manual score is 0. Next, `Cc1oc(-c2ccccc2F)nc1CS(=O)(=O)CC(=O)NCCN(C)C1CCCCC1`: 0. Next, `CN(C)Cc1c(O)ccc2occ(C(O)c3ccccc3)c12` (configuration not stated): 0; `CCN(CC)C(=O)CSc1nc2ccccc2c(=O)n1-c1ccccc1OC`: -1 (active); `COCCNCCOc1ccccc1-c1ccccc1`: 0. Turning to `CCOC(=O)c1ccccc1NC(=O)CSc1nnc(Cc2cccn2C)n1-c1ccc(C)cc1`, the manual score is -1 (active). As for `Cc1ccc(NC(=O)Cc2ccccc2Cl)cc1S(=O)(=O)N(C)C`, the figure is 0. Next, `CCC(/C=N/NC(=O)C1COc2ccccc2O1)CC` (configuration not stated): 0; `N=c1n(CCN2CCCCC2)c2ccccc2n1CC(O)COc1ccccc1` (configuration not stated): 0; `CCc1cccc(CC)c1-n1c(SCC(=O)N2CCc3ccccc3C2)nnc1-c1cccnc1`: 0. Turning to `CN(C)S(=O)(=O)c1cccc(NC(=S)Nc2ccc(Cl)cc2Cl)c1`, the manual score is 1 (active). Next, `Cc1cccc(N2CCN(C(=O)c3ccc(Cl)c(S(=O)(=O)N4CCc5ccccc5C4)c3)CC2)c1C`: 0.
